# E coli growth-1 = counter-screen for AddAB inhibitors: E. coli growth inhibition | AID 449728 | inhibition, % at 11.9 µM | hit rate 0.27% among 330,000 | E. coli V3065 growth, OD600 absorbance, 18 h;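 active = inhibition above the campaign's mean inhibition across all tested compounds plus 3 SD, cut at about 9.9% in these data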;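 note: uninfected addAB+ strain grown without phage in ampicillin broth; 0% = DMSO wells and 100% = ciprofloxacin 0.95 µg/ml wells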
# phage Ecoli inh = E. coli growth loss with phage present; growth absorbance; inhibition, % at 11.9 µM; hit rate 0.26% among 360,000; AID 651602; in the data active = inhibition above about 11%
# Tat export inh = inhibitors of E. coli Tat protein transport. hit rate 0.036% among 340,000. inhibition, % at 10 µM. AID 488895. E. coli MC4100 TorA-mCherry Tat export, fluorescence;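 active = mean replicate inhibition at least 50% and at least half of replicates individually reaching 50%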;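 note: exported cargo escapes ClpAP degradation while cytoplasmic cargo is degraded and loses fluorescence; 0% = median of neutral control wells and 100% = median of NaSCN control wells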
# E coli growth-2 = E. coli growth inhibition | OD600 absorbance (no concentration beside the values) | Escherichia coli growth, OD600, 23 h; hits give low values | hit rate 0.21% among 330,000;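 active = OD600 absorbance below the run mean of sample wells minus 3.6 SD, in any replicate, cut at about 0.56 in these data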
# AddAB inh = less growth of phage-infected E. coli with AddAB. E. coli expressing H. pylori AddAB, absorbance growth. inhibition, % at 11.9 µM. hit rate 0.29% among 330,000; in the data active = inhibition above about 12%;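 note: 0% = vehicle wells of infected cells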
# AddAB conf = growth loss of T4-infected E. coli expressing H. pylori AddAB, confirmed; shares compounds with AddAB inh; AID 488942; hit rate 64% among 880; inhibition, % at 11.9 µM; E. coli V3065 expressing H. pylori AddAB, T4 phage, OD; T4 phage with gene 2 nonsense mutations;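 active = mean inhibition above a set limit taken from the earlier primary screen, cut at about 13% in these data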;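 note: higher means less bacterial growth since AddAB block lets phage replicate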
# RecBCD counter = AddAB counter-screen: growth loss of RecBCD+ E. coli infected with mutant T4 phage; hit rate 73% among 880; E. coli V66 + mutant T4 phage, OD growth; shares compounds with AddAB inh; inhibition, % at 11.9 µM;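 active = mean inhibition above the mean of solvent-only control wells plus 3 SD, cut at about 4% in these data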;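 note: optical density read after an 18 h incubation at 37 °C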
# Bact viability = counter-screen for AddAB inhibitors: inhibitors of bacterial viability. absorbance (AddAB counterscreen). hit rate 35% among 880. shares compounds with AddAB inh. inhibition, % at 11.9 µM; in the data active = inhibition above about 25%
# RecBCD conf = growth loss of phage-infected V66 E. coli, RecBCD confirmation screen. shares compounds with phage Ecoli inh. E. coli V66 + T4 2- phage, growth OD. inhibition, % at 11.9 µM. hit rate 45% among 890. AID 651982;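 active = mean inhibition over triplicates exceeding the hit threshold derived in the original primary screen, cut at about 11% in these data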
# Ecoli viability = counter-screen for RecBCD inhibitors: inhibitors of bacterial viability; AID 651983; E. coli viability, absorbance (OD) growth; hit rate 29% among 890; shares compounds with phage Ecoli inh; inhibition, % at 11.9 µM; in the data active = inhibition above about 20%;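 note: E. coli strain V66 grown with compound alone and no phage infection; 0% = bacteria with DMSO vehicle only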
# AddAB counter = growth loss of phage-infected AddAB E. coli, RecBCD counter-screen | shares compounds with phage Ecoli inh | E. coli expressing H. pylori AddAB + T4 phage, OD growth; gene 2 mutant T4, recBCD-deleted host | inhibition, % at 11.9 µM | hit rate 45% among 890;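 active = mean inhibition above the solvent-only control wells' mean plus 3 SD, cut at about 22% in these data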;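 note: higher means less bacterial growth from phage killing when AddAB is blocked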
# Starred values were filed as active, the others as inactive; · = not tested or not shown. A selection: hits, their analogues and other compounds. The true share with any hit is near 0.5%.
SMILES,E coli growth-1,phage Ecoli inh,Tat export inh,E coli growth-2,AddAB inh,AddAB conf,RecBCD counter,Bact viability,RecBCD conf,Ecoli viability,AddAB counter
CC(=O)c1c(C)n([O-])c2cc(F)c(F)cc2[n+]1=O,53*,22*,29,0.11*,63*,98*,26*,88*,23*,31*,91*
CCCCCCNC(=O)c1cn(CC)c2cc(N3CCN(C)CC3)c(F)cc2c1=O,97*,98*,79*,0.067*,98*,101*,100*,101*,101*,102*,101*
CC=Cc1ccc(OC(C)=O)c(OC)c1,·,·,·,0.7,·,·,·,·,·,·,·
Cc1cccc(NC(c2ccc(O)cc2)c2ccc3ccc(C)nc3c2O)n1 (stereo not drawn),-1,6,-4,0.69,3,·,·,·,·,·,·
O=C1c2ccccc2NC(c2ccc(-c3ccc(F)cc3)o2)N1O (stereo not drawn),6,2,-5,·,7,·,·,·,·,·,·
CCOc1ccc(NC(=S)NCc2nc3ccccc3[nH]2)cc1,16*,20*,-35,0.56,20*,32*,19*,24,17*,16,29*
C=C1c2cccc(O)c2C(=O)C2C(=O)[C@]3(O)C(=O)C(C(N)=O)C(=O)[C@@H](N(C)C)[C@@H]3[C@@H](O)[C@H]12 (stereo partly drawn),102*,99*,145*,·,100*,101*,101*,99*,103*,105*,104*
O=C(CNC(=O)c1ccc2c(c1)OCO2)NN=C(Br)/C=C/c1ccccc1,·,·,·,0.67,·,·,·,·,·,·,·
O=C(NNC(=O)c1cc2cc(Br)ccc2oc1=O)c1ccc(O)cc1O,23*,18*,-4,0.69,24*,11,14*,13,3,6,8
CC(=O)N(O)CCCCCNC(=O)CCC(=O)N(O)CCCCCNC(=O)CCC(=O)N(O)CCCCCN,22*,17*,5,·,18*,7,13*,3,3,7,14
Cc1ccc(C(=O)N/N=C\c2ccc([N+](=O)[O-])o2)cn1,20*,18*,-14,·,84*,101*,14*,36*,7,6,97*
Oc1ccc2ccccc2c1N=Nc1ccccn1,31*,27*,4,0.74,26*,27*,25*,25,23*,27*,30*
COc1cc(C=NNC(=O)c2cc[n+]([O-])cc2)ccc1O,·,·,·,0.67,·,·,·,·,·,·,·
CC(=NNC(=O)COc1ccc(C(C)(C)C)cc1)c1cc2ccccc2o1,·,·,·,0.7,·,·,·,·,·,·,·
O=C(NN=Cc1cc(Cl)ccc1O)c1ccc(S(=O)(=O)N2CCCCC2)cc1,·,·,·,0.69,·,·,·,·,·,·,·
O=C(Nc1ccc2oc(-c3ccccc3)nc2c1)c1cc(-n2cnnc2)ccc1Cl,65*,1,1,0.69,95*,4,-1,-2,·,·,·
O=c1c(=Cc2cccc(O)c2)sc2nc(-c3ccccc3)c(-c3ccccc3)n12,·,·,·,0.68,·,·,·,·,·,·,·
CC(C)CCNC(=S)Nc1ccc([N+](=O)[O-])cc1,7,7,-4,0.57,7,·,·,·,·,·,·
c1ccc(-n2ncc3c(N4CCC5(CC4)OCCO5)ncnc32)cc1,2,1,-10,0.78,1,·,·,·,·,·,·
CCSc1nsc(NC(=O)Nc2cccc(F)c2)n1,25*,15*,-9,·,19*,13*,16*,16,16*,19,22*
O=C(NN=Cc1c(O)ccc2ccccc12)c1ccc2c(c1)OCO2,21*,11*,-11,0.59,18*,0,10*,-5,4,8,5
CCOc1ccc(NC(=O)c2cc3ccccc3cc2O)cc1,0,5,-4,0.68,2,·,·,·,·,·,·
COc1ccc(C=NNC(=S)SCN2C(=O)C3CCC(C)(C2=O)C3(C)C)cc1 (stereo not drawn),·,·,·,0.71,·,·,·,·,·,·,·
COc1ccc(CCNC(=O)CC(C)=NNC(=O)c2ccc([N+](=O)[O-])cc2Cl)cc1OC,·,·,·,0.66,·,·,·,·,·,·,·
CCN(Cc1ccccc1)c1ccc(/C=N/N2CCOCC2)cc1,2,3,-6,·,-1,·,·,·,·,·,·
SMILES,E coli growth-1,phage Ecoli inh,Tat export inh,E coli growth-2,AddAB inh,AddAB conf,RecBCD counter,Bact viability,RecBCD conf,Ecoli viability,AddAB counter
Cc1ccc(-n2c(C)cc(C=NNC(=O)c3ccncc3)c2C)cc1,·,·,·,0.73,·,·,·,·,·,·,·
Oc1cccc(C=NNc2ccc(Cl)nn2)c1,·,·,·,0.65,·,·,·,·,·,·,·
O=C(Nc1ccc(N2CCOCC2)cc1)c1ccc([N+](=O)[O-])o1,13*,8,-3,0.61,16*,69*,8.5*,20,·,·,·
CC1CN(C(C)CO)C(=O)c2cccc(NS(=O)(=O)c3ccccc3)c2OC1CN(C)C(=O)NC1CCCCC1 (stereo not drawn),·,·,·,0.66,·,·,·,·,·,·,·
FC(F)Oc1ccc(NC(=S)NCc2nc3ccccc3[nH]2)cc1,17*,17*,-74,0.54,16*,33*,19*,22,21*,19,36*
O=[N+]([O-])c1ccc(Nc2ccccc2)c2nonc12,0,0,-7,·,2,·,·,·,·,·,·
C=CCSc1nsc(NC(=O)Nc2ccc(F)cc2)n1,16*,15*,-13,·,20*,18*,22*,21,8,10,22*
Cc1onc(-c2ccccc2)c1C(=O)O/N=C(\N)c1ccc([N+](=O)[O-])o1,7,-16,3,·,16*,33*,3,6,·,·,·

# Assay outcomes deposited in PubChem BioAssay by several laboratories.
